Screening data as filed in PubChem BioAssay.
KCNQ2 inh: rat KCNQ2 potassium channel inhibitors, primary screen, cell-based, CHO-K1, FluxOR thallium flux, B-score. Potassium voltage-gated channel subfamily KQT member 2 (Rattus norvegicus), O88943. 1.1% of 310,000 active. B-score at 10 µM. 20 min; active compounds read low. AID 2156, 2009;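 active means fluorescence ratio B-score at most minus 3 library SDs, with starting brightness B-score within 2 library SDs, cut at about -5.5 in these data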
Target sequence (O88943 whole entry, looked up): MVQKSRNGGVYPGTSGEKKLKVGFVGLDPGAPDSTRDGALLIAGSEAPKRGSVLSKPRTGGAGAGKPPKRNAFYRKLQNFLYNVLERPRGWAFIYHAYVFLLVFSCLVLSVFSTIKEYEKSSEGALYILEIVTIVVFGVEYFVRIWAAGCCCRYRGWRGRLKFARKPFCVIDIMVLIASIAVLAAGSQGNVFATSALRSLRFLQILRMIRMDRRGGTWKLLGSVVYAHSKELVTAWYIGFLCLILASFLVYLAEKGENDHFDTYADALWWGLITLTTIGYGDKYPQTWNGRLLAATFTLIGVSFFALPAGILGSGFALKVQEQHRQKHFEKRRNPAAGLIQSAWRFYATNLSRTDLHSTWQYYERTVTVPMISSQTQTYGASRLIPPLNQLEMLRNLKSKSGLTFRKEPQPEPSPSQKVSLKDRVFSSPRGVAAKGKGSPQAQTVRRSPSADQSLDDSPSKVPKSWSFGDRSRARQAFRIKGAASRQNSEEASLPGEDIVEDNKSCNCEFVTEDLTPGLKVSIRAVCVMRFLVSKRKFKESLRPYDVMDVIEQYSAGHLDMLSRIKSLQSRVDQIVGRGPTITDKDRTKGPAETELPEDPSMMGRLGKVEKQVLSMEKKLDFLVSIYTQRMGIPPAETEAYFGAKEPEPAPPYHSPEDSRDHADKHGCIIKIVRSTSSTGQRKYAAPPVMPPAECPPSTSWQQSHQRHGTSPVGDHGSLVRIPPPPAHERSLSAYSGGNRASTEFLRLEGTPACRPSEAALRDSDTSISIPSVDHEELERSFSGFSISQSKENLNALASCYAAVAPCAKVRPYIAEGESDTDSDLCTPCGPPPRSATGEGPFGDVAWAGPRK
KCNQ2 enhance: potentiators of rat KCNQ2 potassium channel; 0.54% of 310,000 active; AID 2239, 2010; Potassium voltage-gated channel subfamily KQT member 2 (Rattus norvegicus), O88943; B-score at 10 µM; CHO-K1 KCNQ2, FluxOR thallium flux fluorescence; active compounds read high;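 active means fluorescence ratio B-score at least 3 SD of library B-scores, with initial fluorescence B-score within 3 of them, cut at about 5.3 in these data; same plate scores as AID 2156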;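 further: B-score of peak minus minimum over baseline fluorescence ratio after K+ and Tl+ stimulus; positive B-score means potentiation of KCNQ2 with more thallium influx and brighter signal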
* hit, by the source's call; i = inactive; . = not tested or not shown. An excerpt weighted towards active compounds, which were near 1.6% of everything screened.

SMILES	KCNQ2 inh	KCNQ2 enhance
CN(C)CCNc1ncnc2c1sc1nc(N3CCCC3)c3c(c12)CC(C)(C)OC3	i	4.8
Cc1cccn2c(/C=N/OCc3ccc(F)cc3)c(-c3ccc(Cl)cc3)nc12	-6.6*	-6.6
Cc1cc(C)n(-c2nc3sc4c(c3c(=O)[nH]2)CCCC4)n1	i	18*
COc1cccc(-c2nc(CS(=O)(=O)CC(=O)NCCCc3ccccc3)c(C)o2)c1	i	.
O=C(/C=C/c1ccco1)NC(=S)Nc1cc(C(F)(F)F)ccc1N1CCOCC1	-7.3*	-7.3
COc1ccccc1OCC(=O)N/N=C1\CCc2ccccc21	-5.6*	-5.6
CCc1cccc(CC)c1NC(=O)c1cc(CN2C(=O)c3ccccc3C2=O)ccc1OC	-8*	-8
CC1CN(C(=O)N2CCCCC2)CCN1C(=O)N1CCCCC1 (centres undefined)	i	.
Cc1c(Cl)cccc1-n1c(SCC(=O)NCc2ccccc2Cl)nnc1-c1ccncc1	-6.4*	-6.4
N=c1c2c(-c3ccccc3)c(-c3ccccc3)oc2ncn1CCN1CCOCC1	i	.
COc1ccc(C(=O)Cn2c(=N)n(C)c3ccccc32)cc1	i	.
CCN(CC)c1ccc(/C=N/N2CCN(Cc3ccc(C)cc3)CC2)c(O)c1	-6.2*	-6.2
COc1ccc(N(CC(=O)N/N=C(\C)CCc2ccccc2)S(=O)(=O)c2ccc(C)cc2)cc1	i	0.26
COc1ccc(C2CC(=O)OC3=C2C(=O)CC(C)(C)C3)c(OC)c1 (centres undefined)	i	0.09
CCN(CC(=O)NCc1cccs1)C(=O)c1cccc(S(=O)(=O)Nc2ccc(OC)cc2)c1	i	0.05
CC1CCCCC1NC(=O)CCNS(=O)(=O)c1cc(Br)cnc1N (centres undefined)	i	.
COc1ccc(N2CC(NS(=O)(=O)c3ccc(F)cc3)CC2=O)cc1 (centres undefined)	i	.
O=C(CCCc1ccccc1)NCCS(=O)(=O)N1CCN(c2ccc(F)cc2)CC1	i	.
CC1CCN(C(=O)c2ccccc2SCC(=O)NCC2CCCCC2)CC1	-6*	-6
Cc1cccc(-c2cc(C(=O)N/N=C/c3cccnc3)c3ccccc3n2)c1	i	.
CC(NCC(O)COc1ccc2ccccc2c1)c1ccccc1 (centres undefined)	i	0.03
N/C(=N\OC(=O)c1cc(-c2ccccc2)nc2ccccc12)c1ccc(Cl)cc1	-6.2*	-6.2
COc1ccccc1OCC(=O)N/N=C1\CCCCc2ccccc21	-7.1*	-7.1
Cc1cc(C)c2[nH]c(C)c(CN3CCCCCC3)c(=O)c2c1	i	0.15
COc1cccc(C(=O)NCC(c2cccs2)N2CCc3ccccc32)c1 (centres undefined)	i	.
SMILES	KCNQ2 inh	KCNQ2 enhance
C/C(=N\Nc1nc(N2CCCCC2)nc(N2CCOCC2)n1)c1cccs1	-7.6*	-7.6
CCOC(=O)N/N=C\c1ccc([N+](=O)[O-])o1	i	.
COc1cc(Cl)c(C)cc1NC(=O)COC(=O)CCc1nc2ccccc2c(=O)[nH]1	i	.
Cc1ccc(S(=O)(=O)N2CCC(=O)N(C(COCc3ccc(Cl)cc3Cl)Cc3ccccc3)CC2)cc1 (centres undefined)	-6*	-6
CC1CCc2sc(C(=O)NN=C3CCC(c4ccccc4)CC3)cc2C1 (centres undefined)	i	0.75
CC(C)CCn1c(O)c(N=NC(=O)c2ccco2)c2ccccc21	i	.
CCOC(=O)C1CCN(C(=O)c2ccc(OCC(=O)Nc3cccc(C(F)(F)F)c3)cc2)CC1	-6.5*	-6.5
Cc1nc2c(c(C)nn2-c2ccccc2)c(C)c1CCC(=O)Nc1ccc(CN2CCCC2)cc1	-6.1*	-6.1
CCOC(=O)C1CCN(S(=O)(=O)c2cn(C)cn2)CC1	i	0.14
Cc1ccc(N(C(=O)Nc2ccccc2)C2=NCCC2)cc1	i	.
COc1ccc(CC2(C)OC(c3ccc([N+](=O)[O-])cc3)=NN2C(C)=O)cc1 (centres undefined)	-6.2*	-6.2
Cc1c(Cl)cccc1NC(=O)CS(=O)(=O)c1ccccc1	i	.
CCc1ccc(C(=O)Nc2cc(C)ccc2F)s1	i	.
Cc1ccc(S(=O)(=O)N2CCC(=O)CC2)cc1	i	0.38
Cc1c(C(=O)N2CCN(S(=O)(=O)c3ccc(F)cc3)CC2)oc2ccccc12	i	.
C=CCOC(=O)/C(=C\c1ccccc1)NC(=O)c1ccc(C)cc1	i	.
COCCn1c(Cc2ccccc2)nnc1SCC(=O)NC1CCCCC1	i	0.63
Cc1nc2cc(NCc3nc4ccccc4n3Cc3ccccc3)ccc2n1C	i	.
COC(=O)c1ccc(C2/C(=C(/O)c3ccc4c(c3)CC(C)O4)C(=O)C(=O)N2Cc2ccncc2)cc1 (centres undefined)	i	0.28
CCN1CCCC1CNC(=O)c1ccc2c(c1)NC(=O)/C(=C\c1ccc(C)cc1)S2 (centres undefined)	-7.6*	-7.6
COc1ccc(-c2cc(C)no2)cc1S(=O)(=O)N(C)c1ccc(C)c(C)c1	i	.
